Activity calls are given as the source filed them.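 The calls were made as follows, unless noted: active = visually confirmed hit in the image check and inhibition above 20%; inconclusive = visually confirmed hit but inhibition not above 20%; inactive = no visual hit in the image check.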
test: inhibitors of mutant huntingtin aggregation, primary screen, imaging, exon1htt(103Q)mCFP cells, high-content imaging (AID 483;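 active = visual image review flags a hit and inhibition of aggregation exceeds 20%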;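 also: compound exposure lasted 3 days before fixation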;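 as to nuclei count: percent of the per-plate median nuclei count of sample wells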); conditions: exon1htt(103Q)mCFP cell line, aggregate imaging, at 2 µM; inhibition of aggregation: stronger effect = higher value; nuclei count: measured here: cell count, toxicity

SMILES	nuclei count	inhibition of aggregation
CCOC(=O)N1CCN(C(=O)CN(Cc2ccccc2)S(=O)(=O)c2ccc(OC)c(C)c2)CC1	106%	1.8% (inactive)
COC(=O)c1ccc(COC(=O)c2c(C)nn(Cc3ccccc3Cl)c2Cl)o1	73.5%	7% (inactive)
O=C(Nc1cccnc1)c1cc2c(ccc3ccccc32)o1	104%	-7.4% (inactive)
Clc1ccc(OCc2nnc(SCCN3CCCCC3)n2Cc2ccco2)cc1	98.8%	6% (inactive)
O=C(/C=C/N1CCOCC1)c1ccc(-c2ccccc2)cc1	112%	8.3% (inactive)
COc1cccc(N2C(=O)N(c3ccccc3Cl)C3CS(=O)(=O)CC32)c1 (stereo not given)	118%	-6% (inactive)
O=C(NCc1cccs1)c1cc2c(s1)CS(=O)(=O)C2	101%	-17.1% (inactive)
CC(C)CC(c1nnnn1C(C)(C)C)N1CCN(C2CCCC2)CC1 (stereo not given)	98.2%	-11.7% (inactive)
Cc1cc(C(=O)COC(=O)CCc2nc3ccccc3s2)c(C)n1C	108%	14.2% (inactive)
Cc1cc(C)n2nc(SCC(=O)N(C)Cc3ccccc3)nc2n1	116%	-27.8% (inactive)
CCCCCCC(c1c(C)n(C)n(-c2ccccc2)c1=O)c1c(C)n(C)n(-c2ccccc2)c1=O	59.4%	21% (inactive)
c1ccc2c(-c3nc(-c4ccncc4)no3)cccc2c1	88.4%	-4.5% (inactive)
CNC(=O)c1ccc2nc(NC(C)=O)sc2c1	74.6%	4.1% (inactive)
O=C(c1ccccc1)c1ccc(N2CCNCC2)cc1	92.6%	-14.4% (inactive)
N#Cc1c(-c2ccc3c(c2)OCO3)csc1N	94%	7.8% (inactive)
Cc1ccc(Cn2c(SCC(N)=O)nc3c2c(=O)n(C)c(=O)n3C)cc1	88%	19.4% (inactive)
C#CCOC(=O)C1C2C=CC(C2)C1C(=O)O (stereo not given)	87.7%	7.3% (inactive)
Cc1nc2ncnn2c(N2CCC(C(=O)NCC3CCCO3)CC2)c1Cc1ccccc1 (stereo not given)	97%	-26.5% (inactive)
CCC(=O)Nc1nn(C)c2nc3c(C)cccc3cc12	87.7%	27.6% (inactive)
Cc1cc(NC(=O)C(C)(C)C)no1	118%	-18% (inactive)

SMILES	nuclei count	inhibition of aggregation
CCN(CC(=O)Nc1ccc2c(c1)CCC2)Cc1nc2ccccc2c(=O)[nH]1	102%	-17.4% (inactive)
Cc1ccc(S(=O)(=O)NCC(=O)OCC(=O)Nc2ncc(Cl)cc2Cl)cc1	115%	-19.2% (inactive)
O=C(CN1C(=O)c2ccccc2C1=O)Nc1ccc(S(=O)(=O)NCC2CCCO2)cc1 (stereo not given)	93.4%	-2.4% (inactive)
Cc1cc(C)nc(SCc2nnc(SCC(=O)Nc3ncc(C)s3)n2Cc2ccco2)n1	98.6%	7.1% (inactive)
COc1ccc(C(C)NC(=O)c2ccoc2C)cc1OC (stereo not given)	105%	-2.3% (inactive)
Cc1nc(C)n(C(C)CC(=O)O)n1 (stereo not given)	90.8%	53.1% (active)
Cc1cccc(N(CC(=O)N2CCCC2)S(=O)(=O)c2ccccc2)c1C	87.6%	23.9% (inactive)
CCC1(C)Cc2c(sc3nc(SCC(=O)O)[nH]c(=O)c23)CO1 (stereo not given)	114%	-5% (inactive)
Cc1cc(NC(=O)CSc2nc(C3CC3)nc3sc4c(c23)CCC(C)C4)no1 (stereo not given)	75.3%	0.7% (inactive)
CCN(CC)C(c1ccc(C)cc1)c1nnnn1C1CCCCC1 (stereo not given)	85.4%	37.1% (inactive)
COc1ccc(NC(=O)CSc2nc(C)cc(C(F)(F)F)n2)cc1	95.3%	8.8% (inactive)
CC1CN(C(=O)CSc2ncnc3sccc23)CC(C)O1 (stereo not given)	98.3%	-13.4% (inactive)
CC1CCCC(C)N1CCNC(=O)C1CCN(S(=O)(=O)N2CCCCC2)CC1 (stereo not given)	104%	17.2% (inactive)
COc1ccc(C(=O)Nc2ccc(Cl)c(Cl)c2)c(OC)n1	111%	-20.2% (inactive)
CC(C)(C)c1ccc(C(=O)N2CCC(C(=O)NCc3ccncc3)CC2)cc1	108%	-12.2% (inactive)
CCc1nnc(NC(=O)CSc2nc(-c3ccc(OC)cc3)ns2)s1	82%	-17.4% (inactive)
COC(=O)c1ccc(NC(=O)C2C3CCC(C3)C2C(=O)O)cc1 (stereo not given)	89.6%	0% (inactive)
c1ccc(-c2nc3cnccn3c2Nc2ccc3c(c2)OCCO3)cc1	101%	11.9% (inactive)
CCOCC(O)CS(=O)Cc1ccccc1 (stereo not given)	99.4%	4.7% (inactive)
Cc1ccc(OCC(O)Cn2c(NCCc3ccccc3)nc3c2c(=O)[nH]c(=O)n3C)cc1 (stereo not given)	107%	-12.3% (inactive)

test: inhibitors of E-selectin induction by TNFa, primary screen, imaging, HUVEC, immunofluorescence, MLSMR starter and 10KST1 sets (AID 487); conditions: HUVEC TNFalpha-induced E-selectin immunofluorescence imaging, at 2 µM; inhibition: stronger effect = higher value; nuclei count: measured here: cell number, toxicity;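 as to inhibition: signal is fraction of cell area covered by stained E-selectin grains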;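 as to nuclei count: 100% = median nuclei count of all wells on the same plate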

SMILES	inhibition	nuclei count
CCOC(=O)N1CCN(C(=O)CN(Cc2ccccc2)S(=O)(=O)c2ccc(OC)c(C)c2)CC1	-6.6% (inactive)	70.5%
COC(=O)c1ccc(COC(=O)c2c(C)nn(Cc3ccccc3Cl)c2Cl)o1	46.3% (inactive)	70.3%
O=C(Nc1cccnc1)c1cc2c(ccc3ccccc32)o1	-160% (inactive)	140%
Clc1ccc(OCc2nnc(SCCN3CCCCC3)n2Cc2ccco2)cc1	45.2% (inactive)	88.3%
O=C(/C=C/N1CCOCC1)c1ccc(-c2ccccc2)cc1	33.9% (inactive)	101%
COc1cccc(N2C(=O)N(c3ccccc3Cl)C3CS(=O)(=O)CC32)c1 (stereo not given)	-47.6% (inactive)	122%
O=C(NCc1cccs1)c1cc2c(s1)CS(=O)(=O)C2	-42.8% (inactive)	113%
CC(C)CC(c1nnnn1C(C)(C)C)N1CCN(C2CCCC2)CC1 (stereo not given)	-5.6% (inactive)	109%
Cc1cc(C(=O)COC(=O)CCc2nc3ccccc3s2)c(C)n1C	-16% (inactive)	96%
Cc1cc(C)n2nc(SCC(=O)N(C)Cc3ccccc3)nc2n1	-18.9% (inactive)	115%
CCCCCCC(c1c(C)n(C)n(-c2ccccc2)c1=O)c1c(C)n(C)n(-c2ccccc2)c1=O	-39.4% (inactive)	102%
c1ccc2c(-c3nc(-c4ccncc4)no3)cccc2c1	-210% (inactive)	118%
CNC(=O)c1ccc2nc(NC(C)=O)sc2c1	13.2% (inactive)	56.8%
O=C(c1ccccc1)c1ccc(N2CCNCC2)cc1	2.4% (inactive)	102%
N#Cc1c(-c2ccc3c(c2)OCO3)csc1N	-102% (inactive)	106%
Cc1ccc(Cn2c(SCC(N)=O)nc3c2c(=O)n(C)c(=O)n3C)cc1	29.5% (inactive)	72.3%
C#CCOC(=O)C1C2C=CC(C2)C1C(=O)O (stereo not given)	-317% (inactive)	115%
Cc1nc2ncnn2c(N2CCC(C(=O)NCC3CCCO3)CC2)c1Cc1ccccc1 (stereo not given)	-143% (inactive)	112%
CCC(=O)Nc1nn(C)c2nc3c(C)cccc3cc12	-53.9% (inactive)	102%
Cc1cc(NC(=O)C(C)(C)C)no1	-50.6% (inactive)	124%

SMILES	inhibition	nuclei count
CCN(CC(=O)Nc1ccc2c(c1)CCC2)Cc1nc2ccccc2c(=O)[nH]1	-1.6% (inactive)	102%
Cc1ccc(S(=O)(=O)NCC(=O)OCC(=O)Nc2ncc(Cl)cc2Cl)cc1	-42.3% (inactive)	114%
O=C(CN1C(=O)c2ccccc2C1=O)Nc1ccc(S(=O)(=O)NCC2CCCO2)cc1 (stereo not given)	-52.4% (inactive)	107%
Cc1cc(C)nc(SCc2nnc(SCC(=O)Nc3ncc(C)s3)n2Cc2ccco2)n1	-23.5% (inactive)	103%
COc1ccc(C(C)NC(=O)c2ccoc2C)cc1OC (stereo not given)	51.2% (inactive)	54.3%
Cc1nc(C)n(C(C)CC(=O)O)n1 (stereo not given)	-147% (inactive)	115%
Cc1cccc(N(CC(=O)N2CCCC2)S(=O)(=O)c2ccccc2)c1C	-156% (inactive)	98.1%
CCC1(C)Cc2c(sc3nc(SCC(=O)O)[nH]c(=O)c23)CO1 (stereo not given)	-41% (inactive)	104%
Cc1cc(NC(=O)CSc2nc(C3CC3)nc3sc4c(c23)CCC(C)C4)no1 (stereo not given)	-43% (inactive)	113%
CCN(CC)C(c1ccc(C)cc1)c1nnnn1C1CCCCC1 (stereo not given)	60% (inactive)	88.2%
COc1ccc(NC(=O)CSc2nc(C)cc(C(F)(F)F)n2)cc1	-1% (inactive)	92.8%
CC1CN(C(=O)CSc2ncnc3sccc23)CC(C)O1 (stereo not given)	-1.1% (inactive)	102%
CC1CCCC(C)N1CCNC(=O)C1CCN(S(=O)(=O)N2CCCCC2)CC1 (stereo not given)	-93.7% (inactive)	115%
COc1ccc(C(=O)Nc2ccc(Cl)c(Cl)c2)c(OC)n1	-145% (inactive)	137%
CC(C)(C)c1ccc(C(=O)N2CCC(C(=O)NCc3ccncc3)CC2)cc1	-64.8% (inactive)	113%
CCc1nnc(NC(=O)CSc2nc(-c3ccc(OC)cc3)ns2)s1	-32.2% (inactive)	98.7%
COC(=O)c1ccc(NC(=O)C2C3CCC(C3)C2C(=O)O)cc1 (stereo not given)	52.5% (inactive)	103%
c1ccc(-c2nc3cnccn3c2Nc2ccc3c(c2)OCCO3)cc1	-20.7% (inactive)	110%
CCOCC(O)CS(=O)Cc1ccccc1 (stereo not given)	-38.6% (inactive)	126%
Cc1ccc(OCC(O)Cn2c(NCCc3ccccc3)nc3c2c(=O)[nH]c(=O)n3C)cc1 (stereo not given)	-5.4% (inactive)	113%

Reference: PubChem BioAssay
